High-throughput results from PubChem BioAssay.
PPC-1+TRAIL kill – PPC-1 cancer cell killing with TRAIL present; cell killing (% activity), % at 4 µM or 5 µM; 220,000 tested, 0.41% active; PPC-1 cells + TRAIL, ATPLite viability luminescence;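 active = cell killing above 50% in the first pass at 4 µM, then a duplicate retest at 5 µM averaging 50% or more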;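 also: plate controls were cells with TRAIL plus DMSO for no effect and medium-only wells lacking cells for full effect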
Peg3 prom inh – reduces Peg3 promoter-driven luciferase expression in HeLa. HeLa PEG-Prom luciferase reporter, luminescence, overnight. inhibition, % at 20 µM. 360,000 tested, 1.7% active;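 active = inhibition of at least 50% at 20 µM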
CF NFkB inh – blocks PAF-induced NF-kB reporter in cystic fibrosis cells; KKLEB NF-kB-GFP reporter, GFP fluorescence overnight; inhibition, % at 5 µM; 360,000 tested, 0.86% active; AID 588850;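 active = at least 50% inhibition at 5 µM, scaled per plate between neutral and stimulator controls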;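 also: PAF is a Pseudomonas aeruginosa culture filtrate used as stimulus; plate controls were PAF-stimulated DMSO wells for no effect and unstimulated DMSO wells for full effect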
HIF-2a block – inhibitors of HIF-2a. inhibition, % at 18.8 µM. 360,000 tested, 0.72% active. 786-0 RCC cells HIF-2a reporter, luciferase luminescence, overnight. AID 624352;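 active = inhibition of the luminescence signal of 40% or more relative to plate controls, in a single-dose primary screen at 18.75 µM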
KKLEB cytotox – counter-screen for CF NF-kB inhibitors: cytotoxicity. KKLEB CF airway cells viability, ATPlite luminescence, overnight; active compounds read low; cells stimulated with P. aeruginosa culture filtrate. activity change (cytotoxicity), % at 5 µM. 360,000 tested, 0.36% active;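 active = corrected activity change at or below -50% at 5 µM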
TRAIL sens C8 – sensitizes caspase-8 expressing cells to TRAIL; NB7+C8 cells + TRAIL, ATPlite viability luminescence; 360,000 tested, 1% active; inhibition (viability loss, TRAIL sensitization), % at 10 µM; AID 624354;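 active = compounds causing at least 50% loss of cell viability in the single-dose screen, relative to plate controls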
Active calls of the source: *. The list is not random: actives were taken first. Their share in the collection is about 3.1%.

Results for c1ccc(N2CCN(c3cccc(-c4cc5ccccc5s4)n3)CC2)nc1 ?
Peg3 prom inh: 0; CF NFkB inh: 9; HIF-2a block: 5; KKLEB cytotox: 1; TRAIL sens C8: -6

How did O=C(NCCCc1ccccc1)c1cc(COc2ccc(F)cc2Cl)on1 do in these assays?
Peg3 prom inh: -5; CF NFkB inh: -11; HIF-2a block: -40; KKLEB cytotox: -10; TRAIL sens C8: 6

Results for O=C(NCCN1CCOCC1)c1ccc2c(c1)N(Cc1cccc(F)c1)C(=O)c1ccccc1S2 ?
PPC-1+TRAIL kill: 3; Peg3 prom inh: 18; CF NFkB inh: 19; HIF-2a block: 26; KKLEB cytotox: -3; TRAIL sens C8: 5

Results for CC(Cc1ccccc1)NC(=O)CCNNC(=O)c1ccncc1 (stereo not drawn) ?
Peg3 prom inh: -4; CF NFkB inh: -10; HIF-2a block: 8; KKLEB cytotox: 8; TRAIL sens C8: -7

Results for Cc1cc(C(=O)Nc2cccc(C(=O)O)c2)c(C)o1 ?
PPC-1+TRAIL kill: -24; Peg3 prom inh: -49; CF NFkB inh: 4; HIF-2a block: -56; KKLEB cytotox: 0; TRAIL sens C8: 0

Results for O=C(NCc1ccccc1)c1cc(C2CCCCN2C(=O)c2ccc3c(c2)CCO3)on1 (stereo not drawn) ?
Peg3 prom inh: -5; CF NFkB inh: 16; HIF-2a block: 11; KKLEB cytotox: 0; TRAIL sens C8: -7

How did Cc1ccc2[nH]c(=O)c(CN(CCCN(C)C)C(=S)NCCc3ccccc3)cc2c1 do in these assays?
PPC-1+TRAIL kill: 11; Peg3 prom inh: 56*; CF NFkB inh: 3; HIF-2a block: 2; KKLEB cytotox: 1; TRAIL sens C8: 4

How did Oc1ccc(/C=N/Nc2ncc(Br)cn2)c(O)c1 do in these assays?
PPC-1+TRAIL kill: 18; Peg3 prom inh: -77; CF NFkB inh: -3; HIF-2a block: -251; KKLEB cytotox: 25; TRAIL sens C8: 51*

Results for Cc1ccccc1S(=O)(=O)NC(=O)C1(C)CCN1C(=O)Cc1cc(F)ccc1F (stereo not drawn) ?
Peg3 prom inh: 2; CF NFkB inh: 9; HIF-2a block: 2; KKLEB cytotox: 1; TRAIL sens C8: -5

Results for Nc1cc2c3ccccc3ccc2c2ccccc12 ?
Peg3 prom inh: 72*; CF NFkB inh: 88*; HIF-2a block: -318; KKLEB cytotox: -78*; TRAIL sens C8: 27

How did COc1cccc(/C=N/Nc2nc3ccccc3n3cnnc23)c1O do in these assays?
PPC-1+TRAIL kill: 34; Peg3 prom inh: 71*; CF NFkB inh: -22; HIF-2a block: -131; KKLEB cytotox: -26; TRAIL sens C8: 54*

Results for COc1ccc(N(C)S(=O)(=O)c2cccc(C(=O)OCC(=O)c3c(N)n(C)c(=O)n(C)c3=O)c2)cc1 ?
Peg3 prom inh: 55*; CF NFkB inh: -19; HIF-2a block: 15; KKLEB cytotox: 14; TRAIL sens C8: 18

What do the screens show for `O=C(Nc1cccc(OC(F)(F)F)c1)C1Cc2c(-c3cccc(F)c3)ccnc2O1` (stereo not drawn)?
Peg3 prom inh: 43; CF NFkB inh: -23; HIF-2a block: -2; KKLEB cytotox: -9; TRAIL sens C8: 5

How did O=C(CCN1C(=O)/C(=C/c2ccccc2Cl)SC1=S)NNC(=O)c1cccnc1 do in these assays?
PPC-1+TRAIL kill: 13; Peg3 prom inh: 0; CF NFkB inh: 7; HIF-2a block: -10; KKLEB cytotox: -10; TRAIL sens C8: -8

Results for O=C(NCc1nc(-c2ccc(C(F)(F)F)cc2)no1)Nc1ccc(F)cc1F ?
PPC-1+TRAIL kill: 9; Peg3 prom inh: 10; CF NFkB inh: 2; HIF-2a block: 11; KKLEB cytotox: 6; TRAIL sens C8: -7

Results for CN(C)c1ccc(-c2nc3cc(N)ccc3o2)cc1 ?
Peg3 prom inh: -27; CF NFkB inh: -10; HIF-2a block: -54; KKLEB cytotox: -60*; TRAIL sens C8: 83*

How did C=CS(=O)(=O)c1c2cc(OC)ccc2nc2ccc(OC)cc12 do in these assays?
Peg3 prom inh: 98*; CF NFkB inh: -22; HIF-2a block: -381; KKLEB cytotox: -7; TRAIL sens C8: 4

What do the screens show for `O=[N+]([O-])c1ccc2c(c1)Cc1cc(F)ccc1-2`?
Peg3 prom inh: -8; CF NFkB inh: -54; HIF-2a block: -29; KKLEB cytotox: -7; TRAIL sens C8: -17
